# Test results as given in PubChem BioAssay (NCI).
# Values joined by “and” are separate entries in the source; they are usually repeats but may differ in a detail not shown here. Equal values may be shown once. The panel holds about 83,000 compounds, 20% with a hit somewhere; the sample as a whole holds those more often.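 48-hour exposure, single concentration, 96-well plates; percent growth endpoint where 0 means no net growth. Active: below 10.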 Active and inactive are the calls of the source. *1 amine or outer side, *2 acyl side, *3 side chain or, on linkers, in order; H or OH if unused. Where a SMILES comes first, the peptide text is derived from it. [ ]: non-standard residue; d: D form. The star is where a group is joined. X5 = CCC(=O)CC1CC(C)CC(C(=O)[*:2])N1[*:1]; X4 = CCCCCCCCC(C)C(=O)*; Aib = CC(C)(N)C(=O)O; X6 = CC(CN(C)CCO)N*
# Tested on: RPMI-8226 leukemia
# Assay: NCI-60 one-dose screen, 48 h (100 = growth as untreated, 0 = no growth, -100 = all killed)
# Conditions: 10 µM unless noted
# Description: Growth inhibition of the RPMI-8226 human tumor cell line is measured as a screen for anti-cancer activity. Cells are grown in 96 well plates and exposed to the test compound for 48 hours. Compounds are tested at a single concentration, which is 10^-5 M for most compounds. The reported endpoint is percent growth (GI% or GIPRCNT), where numbers from 0 - 100% represent growth inhibition, and numbers from -100% - 0 represent cell death. For example, a value of 40 represents 60% growth inhibition. A value of 0 means no net growth occurred over the course of the experiment. A value of -40 indicates 40% of cells at the beginning of the experiment died by the end of the experiment. A value of -100 means all cells are dead at the end of the experiment.
# NCI-60 Human Tumor Cell Lines Screen was performed using the standard one-dose NCI protocol, which is described in more detail at https://dtp.cancer.gov/discovery_development/nci-60/default.htm.
# Compounds with GIPRCNT values below 10 were considered active. Activity score was based on GIPRCNT using the following formula: […]
# Score is 0 for GIPRCNT values of 100 or above, 50 for GIPRCNT values of 0, and 100 for GIPRCNT values of -100.
row,SMILES,growth
1,CCCCCCCCCCCC[N+]1(CCCCCCCCCCCC)CCCC(C)C1 (stereo not given),-63.1% (active)
2,Cc1cc(N/N=C/c2ccccn2)nc2ccccc12,13.7% (inactive)
3,CCCCCCCCCCCC[S+](C)CC(=O)[O-] (stereo not given),26.6% (inactive)
4,CC1=CC(=O)C=CC1(C)C(Cl)(Cl)Cl (stereo not given),104% (inactive)
5,CN(C)CCSC1=Nc2ccc(Cl)cc2C(c2ccccc2Cl)N(C)C1 (stereo not given),50.7% (inactive)
6,O=C(c1ccccc1)C(O)C(Br)(CBr)c1ccccc1 (stereo not given),73.6% (inactive)
7,COc1ccc(C(OCC2OC(n3ccc(NC(=O)c4ccccc4)nc3=O)C(O)C2O)(c2ccccc2)c2ccccc2)cc1 (stereo not given),3.08% (active)
8,CCN(CC)CCNc1ccc([N+](=O)[O-])c2sc3ccccc3c(=O)c12,22.2% (inactive)
9,Nc1cc(-c2ccccc2)ccc1O,-11.7% (active)
10,COc1ccc(C(Cn2ccnc2)Sc2ccc(Cl)c(Cl)c2)cc1 (stereo not given),50.7% (inactive)
11,O=C1c2ccccc2C(=O)c2c(O)c(Cl)cc(O)c21,96.4% (inactive)
12,OC(c1cc(-c2ccc(C(F)(F)F)cc2)nc(C(F)(F)F)c1)C1CCCCN1 (stereo not given),-35.4% (active) and -61.4% (active) and -21% (active)
13,Nc1ccc(-c2ccc(N)c(S(=O)(=O)O)c2)cc1S(=O)(=O)O,110% (inactive)
14,O=C(c1ccccc1)c1cc2ccccc2oc1=O,84.3% (inactive)
15,CCCOS(=O)(=O)c1ccccc1,71.2% (inactive)
16,CCOC(=O)/C(=C\c1ccc2ccccc2c1)P(=O)(OCC)OCC,-25.3% (active)
17,O=C1C(=O)c2cc([N+](=O)[O-])ccc2-c2ccccc21,-42.1% (active)
18,CC(C)c1ccc(C(=O)OC2CCCC2)cc1,98.3% (inactive)
19,NC(CS/C(Cl)=C/Cl)C(=O)O (stereo not given),36.2% (inactive)
20,O=[N+]([O-])c1ccc(C2N(Cc3ccc(Cl)cc3)CCN2Cc2ccc(Cl)cc2)cc1,83.9% (inactive)

row,SMILES,growth
1,CC1=CC(=NC(=O)CBr)C=C/C1=N\S(=O)(=O)c1ccccc1,84.5% (inactive)
2,C/C(=N\NC(=S)N1CC2CCC(CC2)C1)c1ccccn1,-6.26% (active)
3,Cc1oc2c(C)c3oc(=O)cc(C)c3cc2c1CCl,54.4% (inactive)
4,Cc1cccc2c(N)c3ccccc3nc12,-15.4% (active)
5,CCCCCCCCC(C)C(=O)N1CCCC1C(=O)N1C(CC(=O)CC)CC(C)CC1C(=O)NC(C)C(=O)NC(C)(C)C(=O)NC(C)(C)C(=O)NC(C(=O)NC(C)C(=O)NC(C)(C)C(=O)NC(C)(C)C(=O)NC(C)CN(C)CCO)C(C)CC (stereo not given) (X4-P[X5]A[Aib][Aib]IA[Aib][Aib]-X6; configuration not given here),-42.5% (active)
6,CCOc1ccc(C(CN2CCOCC2)C(C)=O)cc1OC (stereo not given),62.3% (inactive)
7,O=C1c2ccccc2Cc2cccc(Cl)c21,106% (inactive)
8,CC(CSc1n[nH]c(=S)s1)c1ccccc1 (stereo not given),103% (inactive)
9,CCN(CC)CC(O)CNc1ccc(NCC2CO2)c2c1C(=O)c1ccccc1C2=O (stereo not given),-40.8% (active)
10,Nc1cccc2cccc([N+](=O)[O-])c12,98.5% (inactive)
11,Cc1ccc2c(c1)sc(-c1ccc(N(C)C)cc1)[n+]2C,-56.7% (active)
12,OC(Cc1cc(CC(O)(C(F)(F)F)C(F)(F)F)nc(CC(O)(C(F)(F)F)C(F)(F)F)c1)(C(F)(F)F)C(F)(F)F,-7.53% (active)
13,Oc1c(Cl)cc(Cl)cc1C=NCC1CCC(CN=Cc2cc(Cl)cc(Cl)c2O)CC1 (stereo not given),76.7% (inactive)
14,Cc1cc(C(N)=O)cc(C)c1C(=O)OCCCl,111% (inactive)
15,CCOC(=O)c1c(C)[nH]c2ccc(O)cc12,89.5% (inactive)
16,O=C1C=CC(=O)c2c(O)c(CO)c(CO)c(O)c21,18.2% (inactive)
17,Oc1ccc2ccccc2c1N=Nc1nccs1,2.25% (active)
18,CCCCOS(=O)(=O)c1ccccc1,126% (inactive)
19,CC[n+]1ccc(Nc2ccc(NC(=O)c3ccc(Nc4cc[n+](CC)c5ccc([N+](=O)[O-])cc45)cc3)cc2)cc1,41.9% (inactive)
20,O=C(c1ccccc1)N(CCCl)C(=O)N(CCCl)C(=O)c1ccccc1,101% (inactive)
